Source: PubChem BioAssay (NCI)
Where “and” joins values, the source holds several entries; their conditions need not be identical. Identical values can stand only once. About 83,000 compounds went through this panel and 20% of them were active in at least one assay; those are over-represented in the sample as a whole.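 Method: cells in 96-well plates; compound added at one concentration; 48 h incubation; percent growth measured; values under 10 scored active.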 Calls of active or inactive are those of the source.

Legend:
Test in all cases: NCI-60 one-dose screen, 48 h (100 = growth as untreated, 0 = no growth, -100 = all killed)
Conditions in all cases: 10 µM unless noted
T-47D breast = test system: T-47D breast
BT-549 breast = test system: BT-549 breast
MDA-MB-435 melanoma = test system: MDA-MB-435 melanoma
SW-620 colon = test system: SW-620 colon
MCF7 breast = test system: MCF7 breast
HCT-116 colon = test system: HCT-116 colon
HCC-2998 colon = test system: HCC-2998 colon
KM12 colon = test system: KM12 colon
MDA-MB-468 breast = test system: MDA-MB-468 breast

Measured: growth

Cc1ccc(C2CC(c3ccc(NC(=O)Nc4ccccc4)cc3)=NN2c2ccc(S(C)(=O)=O)cc2)cc1 (configuration not stated)
active: BT-549 breast -32.8% | MDA-MB-435 melanoma -7.07% | SW-620 colon -42.6% | MCF7 breast -34.3% | HCT-116 colon -36.5% | HCC-2998 colon -80.7% | KM12 colon -2.32% | MDA-MB-468 breast -1.05%
inactive: T-47D breast 11.9%

COc1ccc(NC(=O)N/N=C/c2c[nH]c3ccccc23)cc1
inactive: T-47D breast 43.3% | BT-549 breast 19.1% | SW-620 colon 25% | MCF7 breast 16.8% | HCT-116 colon 21.5% | HCC-2998 colon 44.3% | KM12 colon 24.7% | MDA-MB-468 breast 16.4%
active: MDA-MB-435 melanoma -26.1%

CC1(C)CC(=O)C2=C(C1)OC(N)=C(c1nc3ccccc3[nH]1)C2c1ccc(Cl)cc1 (configuration not stated)
inactive: T-47D breast 72.3% and 117% | BT-549 breast 57.5% and 123% | MDA-MB-435 melanoma 60.5% and 109% | SW-620 colon 81% and 104% | MCF7 breast 56.4% and 93.7% | HCT-116 colon 63.4% and 103% | HCC-2998 colon 76.9% and 111% | KM12 colon 36.7% and 100% | MDA-MB-468 breast 47.3% and 103%

O=C(c1ccc(Cl)cc1)C1[C@H](c2ccccc2Cl)[C@@H](c2ccccc2)NC12C(=O)Nc1ccccc12 (some centres not stated)
active: T-47D breast -6.74% | BT-549 breast -77.4% | MDA-MB-435 melanoma -82.8% | SW-620 colon -5.33% | MCF7 breast -19% | HCT-116 colon -91.3% | HCC-2998 colon -46.2% | KM12 colon -23.4% | MDA-MB-468 breast -44.8%

COc1cc(NC(=O)CSc2nnc(-c3ccc(-c4nc5ccc(Cl)cc5[nH]4)cc3)o2)cc(OC)c1OC
active: MDA-MB-435 melanoma -20.3% | MCF7 breast 6.03% | MDA-MB-468 breast 3.14%
inactive: T-47D breast 41.5% | BT-549 breast 70.7% | SW-620 colon 40.1% | HCT-116 colon 33.2% | HCC-2998 colon 68.9% | KM12 colon 30.8%

CC(C)C[C@H](NC(=O)CNC(=O)C[C@H]1O[C@@H]2OC3(C)CC[C@H]4[C@H](C)CC[C@@H]([C@H]1C)[C@@]24O3)B(O)O
active: T-47D breast -30.8% | BT-549 breast -87% | MDA-MB-435 melanoma -71.1% | SW-620 colon -0.307% | HCT-116 colon -67.2% | HCC-2998 colon -94.5% | KM12 colon -24.4% | MDA-MB-468 breast -58.4%
inactive: MCF7 breast 20.3%

Cc1ccc(S(=O)(=O)Nc2ccc(-c3ccc4c(c3)NC(=O)/C4=C\c3ccc[nH]3)cc2)cc1
active: MCF7 breast 3.35% | MDA-MB-468 breast -25.8%
inactive: T-47D breast 18.8% | BT-549 breast 63.7% | MDA-MB-435 melanoma 90.1% | SW-620 colon 47.2% | HCT-116 colon 60.6% | HCC-2998 colon 106% | KM12 colon 67.1%

Cc1nn(-c2ccccc2)c2nc(C)n(C(=O)N/N=C/c3ccccc3)c(=O)c12
inactive: T-47D breast 90.6% | BT-549 breast 101% | MDA-MB-435 melanoma 102% | SW-620 colon 101% | MCF7 breast 92.9% | HCT-116 colon 102% | HCC-2998 colon 100% | KM12 colon 99.4% | MDA-MB-468 breast 115%

N#CC1=C(c2cccs2)Nc2c(c(-c3ccccc3)nn2-c2ccccc2)C12C(=O)Nc1ccc(Br)cc12 (configuration not stated)
active: T-47D breast 1.8% | BT-549 breast -68.4% | MDA-MB-435 melanoma -40.1% | SW-620 colon -24.6% | MCF7 breast 7.23% | HCT-116 colon -52.8% | HCC-2998 colon 6.28% | KM12 colon -12.2% | MDA-MB-468 breast -31.9%

COc1ccc(-c2cc(C(=O)OCc3ccc(Br)cc3)nn2-c2ccc(S(C)(=O)=O)cc2)cc1OC
inactive: T-47D breast 48.4% | BT-549 breast 74% | MDA-MB-435 melanoma 89.8% | SW-620 colon 99.2% | MCF7 breast 72.1% | HCT-116 colon 83.4% | HCC-2998 colon 95.8% | KM12 colon 93.1% | MDA-MB-468 breast 64%

COc1ccc(C(=O)c2c(N)c(C#N)cn2-c2ccc([N+](=O)[O-])cc2)cc1
inactive: T-47D breast 90.1% | BT-549 breast 113% | MDA-MB-435 melanoma 81.1% | SW-620 colon 105% | MCF7 breast 95.1% | HCT-116 colon 106% | HCC-2998 colon 101% | KM12 colon 105% | MDA-MB-468 breast 109%

COc1ccc(NC(=O)Nc2nc3ccc([N+](=O)[O-])cc3s2)cc1
inactive: BT-549 breast 17.9% | MDA-MB-435 melanoma 23% | SW-620 colon 15% | HCT-116 colon 10.3% | HCC-2998 colon 19.2%
active: T-47D breast 4.2% | MCF7 breast 0.377% | KM12 colon 3.81% | MDA-MB-468 breast -7.85%

COc1ccc(-c2nc3ccccc3n2CC(=O)N=Nc2c(O)[nH]c3ccc(Br)cc23)cc1
inactive: T-47D breast 90.9% | BT-549 breast 53.3% | MDA-MB-435 melanoma 23.3% | SW-620 colon 83% | MCF7 breast 43.7% | HCT-116 colon 51.9% | HCC-2998 colon 108% | KM12 colon 71.1% | MDA-MB-468 breast 56.1%

CCCCCCCCCc1ccc(C(=O)Nc2cc(C)ccc2C(=O)OC)cc1
inactive: T-47D breast 99.1% | BT-549 breast 129% | MDA-MB-435 melanoma 105% | SW-620 colon 99.7% | MCF7 breast 91.2% | HCT-116 colon 96.7% | HCC-2998 colon 122% | KM12 colon 105% | MDA-MB-468 breast 118%

Fc1ccc(N2CC(Cn3c(C(F)(F)F)cc4c(Cl)ncnc43)C2)c(F)c1
inactive: T-47D breast 56.8% | MDA-MB-435 melanoma 15.9% | MCF7 breast 57.7% | KM12 colon 99.5%
active: BT-549 breast -84.5% | SW-620 colon -79.6% | HCT-116 colon -92.1% | HCC-2998 colon -91.4% | MDA-MB-468 breast -50.5%

COc1cc(/C=C/C(=O)c2cnn(-c3cc(=O)[nH]c4ccc(C)cc34)c2C)cc(OC)c1OC
active: T-47D breast 1.32% | BT-549 breast -57.2% | MDA-MB-435 melanoma 1.91% | SW-620 colon -57.6% | MCF7 breast -15.7% | HCT-116 colon -77.3% | HCC-2998 colon -99% | KM12 colon -41.8% | MDA-MB-468 breast -77.3%

CCCCCCCCc1ccc(C(=O)Nc2cccc(O)c2)cc1
inactive: T-47D breast 67.7% | BT-549 breast 51.2% | MDA-MB-435 melanoma 50.5% | SW-620 colon 93.5% | MCF7 breast 60.3% | HCT-116 colon 65% | HCC-2998 colon 109% | KM12 colon 54.3% | MDA-MB-468 breast 90.9%

CN(C)C(=O)c1cc(-c2ccc3ncnc(N4CCc5cc(F)c(Cl)cc54)c3c2)cnc1N
active: T-47D breast -59.1% | BT-549 breast -82.9% | MDA-MB-435 melanoma -58.5% | SW-620 colon -51.8% | MCF7 breast -59.9% | HCT-116 colon -97.4% | HCC-2998 colon -82.2% | KM12 colon -58.3% | MDA-MB-468 breast -80.4%

C/C(=N\Nc1ccc(S(N)(=O)=O)cc1)c1cnn(-c2cc(=O)[nH]c3ccc(Br)cc23)c1C
active: MDA-MB-435 melanoma 4.39% | MDA-MB-468 breast -10.8%
inactive: T-47D breast 17.5% | BT-549 breast 37.7% | SW-620 colon 75.7% | MCF7 breast 23.1% | HCT-116 colon 58.5% | HCC-2998 colon 73.4% | KM12 colon 53.7%

CC[C@]12C=CCN3CC[C@]4(C(=C(C(=O)OC)C1)Nc1cc(OC)c([C@@H]5[C@H]6O[C@H]6[C@@]6(CC)CC(C(=O)OC)=C7Nc8cc(OC)ccc8[C@@]78CCN5[C@@H]68)cc14)[C@@H]32
inactive: T-47D breast 25.7% | BT-549 breast 62.8% | MDA-MB-435 melanoma 57.6% | SW-620 colon 50.4% | MCF7 breast 17.2% | HCT-116 colon 20.5% | HCC-2998 colon 112% | KM12 colon 49.6% | MDA-MB-468 breast 28.9%

Cc1ccc(-c2cc(-c3ccccc3)[nH]c(=O)c2C#N)cc1
inactive: T-47D breast 73.5% | BT-549 breast 88.5% | MDA-MB-435 melanoma 107% | SW-620 colon 97.8% | MCF7 breast 75.1% | HCT-116 colon 94.3% | HCC-2998 colon 114% | KM12 colon 91.2% | MDA-MB-468 breast 89.4%

Cc1cccc(C)c1Nc1nnc(-c2c[nH]c3ccccc23)o1
inactive: T-47D breast 87.1% | BT-549 breast 105% | MDA-MB-435 melanoma 103% | SW-620 colon 99.5% | MCF7 breast 83.4% | HCT-116 colon 100% | HCC-2998 colon 119% | KM12 colon 102% | MDA-MB-468 breast 93.2%

Cc1cc(C2(c3cc(C)c(OCC(O)CNc4c(C)n(C)n(-c5ccccc5)c4=O)cc3C(C)C)OC(=O)c3ccccc32)c(C(C)C)cc1OCC(O)CNc1c(C)n(C)n(-c2ccccc2)c1=O (configuration not stated)
inactive: BT-549 breast 27.3% | MDA-MB-435 melanoma 12.5% | SW-620 colon 18.4% | MCF7 breast 15.9% | HCC-2998 colon 36.8% | KM12 colon 16.5%
active: T-47D breast 1.64% | HCT-116 colon 5.4% | MDA-MB-468 breast -13.9%

COc1ccc(NC(=O)Cn2c(/C=C/c3cccc(OC)c3)nc3ccccc3c2=O)cc1
active: T-47D breast -15%
inactive: BT-549 breast 73.8% | MDA-MB-435 melanoma 59.1% | SW-620 colon 41.2% | MCF7 breast 30.4% | HCT-116 colon 13.9% | HCC-2998 colon 92.5% | KM12 colon 82.5% | MDA-MB-468 breast 71.4%

O=Cc1cncc(-c2ccc3ncnc(N4CCc5cc(F)c(Cl)cc54)c3c2)c1
inactive: T-47D breast 23.7% | MDA-MB-435 melanoma 46.2% | SW-620 colon 23.4% | HCT-116 colon 33.7% | HCC-2998 colon 64% | KM12 colon 81.8%
active: BT-549 breast -7.41% | MCF7 breast 1.77% | MDA-MB-468 breast -52.4%

O=C(NNC(=S)NC(=O)c1ccccc1)c1ccc(OCc2nc3ccc(Cl)cc3[nH]2)cc1
active: BT-549 breast -51.8% | MDA-MB-435 melanoma -51.2% | MCF7 breast 3.67% | HCT-116 colon -34.6% | HCC-2998 colon -80.3% | KM12 colon -3.11% | MDA-MB-468 breast -41%
inactive: T-47D breast 10.2% | SW-620 colon 19.8%

Cc1ccc(C(=O)C[n+]2cccc3c4ccccc4ccc32)cc1
inactive: T-47D breast 43.8% | BT-549 breast 20.8% | MDA-MB-435 melanoma 13.5% | SW-620 colon 19.5% | MCF7 breast 11.8% | HCT-116 colon 11.8% | HCC-2998 colon 17.4% | KM12 colon 25.7%
active: MDA-MB-468 breast -10.3%

O=C(NN1C(=O)/C(=C/C=C/c2ccc([N+](=O)[O-])o2)SC1=S)c1ccc(O)cc1
active: T-47D breast -53.4% | BT-549 breast -94% | MDA-MB-435 melanoma -91% | SW-620 colon -69.1% | MCF7 breast -54.4% | HCT-116 colon -85.1% | HCC-2998 colon -92.6% | KM12 colon -95.2% | MDA-MB-468 breast -77.3%
